Source: PubChem
MEKK2wt PB1 HTS = raises or lowers MEK5 binding to wildtype human MEKK2 PB1 domain; binding response (% of control), % at 10 µM; 1.1% of 290,000 active; bead flow cytometry, Alexa488-MEK5 binding to MEKK2 WT; actives lie on both sides; in the data active = binding response below about 67% or above about 130%
MEKK2mut PB1 HTS = signal of MEK5 binding to mutant human MEKK2 PB1 domain; bead flow cytometry, Alexa488-MEK5 binding to MEKK2 mutant; percent response, % at 10 µM; 0.35% of 290,000 active; AID 1530; in the data active = percent response above about 24%, passing the limit was not always enough
MEKK3 PB1 HTS = modulators (inhibitors or enhancers) of MEK5 binding to human MEKK3 PB1 domain | Q99759 | binding response (% of control), % at 10 µM | bead-based flow cytometry, Alexa488-MEK5 binding to MEKK3; actives lie on both sides; 0 = blocked by unlabeled MEK5, 100 = vehicle | AID 1529 | 1.4% of 290,000 active;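 active = binding response more than 3 SD above or below the average of its plate-row segment, actives on both sides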;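 note: Alexa488 bead fluorescence after subtracting the streptavidin-only scavenger bead signal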
B2AR ag = human beta-2 adrenergic receptor agonism by FAP | Am2.2-beta2AR cells, FAP receptor internalization, flow cytometry | 0.43% of 340,000 active | P07550 | response, % (concentration not given with the values);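 active = response above a set limit, near 3 SD of response in nonfluorescent compounds, cut at about 42% in these data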
GRK2 inh = inhibitors of human GRK2 displacing RNA aptamer. bead flow cytometry, FAM-aptamer displacement from GRK2. inhibition of aptamer binding, % at 10 µM. 0.59% of 330,000 active. AID 488847;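 active = inhibition of aptamer binding above 40%, roughly 3 SD of noise, on plates passing a quality check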;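 note: median bead fluorescence of bound FAM aptamer so fluorescent compounds give negative values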
Target sequence (P25098 whole entry, looked up): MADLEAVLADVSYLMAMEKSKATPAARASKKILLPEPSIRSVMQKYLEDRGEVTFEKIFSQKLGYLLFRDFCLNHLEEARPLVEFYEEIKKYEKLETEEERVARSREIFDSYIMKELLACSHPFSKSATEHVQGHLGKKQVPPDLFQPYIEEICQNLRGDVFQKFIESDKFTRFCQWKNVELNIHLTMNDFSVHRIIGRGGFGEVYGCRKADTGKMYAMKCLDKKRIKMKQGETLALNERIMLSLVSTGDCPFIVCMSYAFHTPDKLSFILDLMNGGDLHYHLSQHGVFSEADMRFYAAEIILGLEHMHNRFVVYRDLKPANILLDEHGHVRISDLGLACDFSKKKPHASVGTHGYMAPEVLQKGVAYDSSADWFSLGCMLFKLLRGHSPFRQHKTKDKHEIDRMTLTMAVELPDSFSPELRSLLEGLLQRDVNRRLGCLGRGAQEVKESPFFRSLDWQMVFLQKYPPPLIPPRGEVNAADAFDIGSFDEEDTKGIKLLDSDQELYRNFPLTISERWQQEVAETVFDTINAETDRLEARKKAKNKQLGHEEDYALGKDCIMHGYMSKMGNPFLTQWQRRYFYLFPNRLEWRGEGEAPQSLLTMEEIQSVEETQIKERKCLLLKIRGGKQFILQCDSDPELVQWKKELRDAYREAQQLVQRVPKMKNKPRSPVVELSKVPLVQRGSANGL
B2AR ag CP1 = human beta-2 adrenergic receptor agonism, cherry pick; Am2.2-beta2AR cells, FAP surface receptor, flow cytometry; active compounds read low; percent response (surface receptor), % at 10 µM; shares compounds with B2AR ag; 25% of 1,100 active; AID 540358;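 active = surface receptor percent response at or below 58%, roughly 3 SD from nonfluorescent compounds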
B2AR FAP counter = fluorescence artifact in beta-2AR agonist FAP counterscreen; shares compounds with B2AR ag; Am2.2 cells, FAP fluorogen flow cytometry; active compounds read low; calls only at 10 µM; 1,100 tested, under 10 active;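 active = percent response below a set limit in fluorescence channel 1 and below 50% in channel 8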
Each line names hits and unclear results; the compound was inactive in the other large screens (follow-up assays come after a bar, where shown). Rows were chosen to be rich in hits. Some 2.9% of all compounds tested hit in one or more screens of this group.

COc1cc(CNCCO)cc(Cl)c1OCc1ccccc1Cl	B2AR ag 48.1 | B2AR ag CP1 inactive | B2AR FAP counter inactive
O=C(Nc1ccc(S(=O)(=O)N2CCCCC2c2cccnc2)cc1)c1ccccc1F (configuration not stated)	none | B2AR ag CP1 inactive | B2AR FAP counter inactive
CCCCCCSc1ccc([C@@H]2[C@@H]3C(=O)N(C)C(=O)[C@@H]3[C@]3(C(=O)OC)CCCCN23)cc1OC	none (no result: MEKK2wt PB1 HTS, MEKK2mut PB1 HTS, MEKK3 PB1 HTS)
N#Cc1ccccc1NC(=O)COC(=O)CN1C(=O)C2CCCCC2C1=O (configuration not stated)	none (no result: MEKK2wt PB1 HTS, MEKK2mut PB1 HTS, MEKK3 PB1 HTS)
COC(CNC(=O)c1cc(-c2ccncc2)nc2ccc(S(=O)(=O)N3CCOCC3)cc12)OC	none
O=C(Nc1ccc(-c2nnc3n2CCCCC3)cc1)c1ccco1	none
CCOC(=O)CS(=O)(=O)CC(=O)Nc1ccc([N+](=O)[O-])cc1OC	B2AR ag 85.6 | B2AR ag CP1 inactive | B2AR FAP counter inactive
O=C(COc1ccc(S(=O)(=O)N2CCOCC2)cc1)Nc1ccccc1Cl	none | B2AR ag CP1 inactive | B2AR FAP counter inactive
O=C1c2ccccc2S(=O)(=O)N1Cc1ccccc1[N+](=O)[O-]	none
O=C(Oc1c(CN2CCOCC2)cc(Cl)c2cccnc12)c1ccccc1Cl	none | B2AR ag CP1 inactive | B2AR FAP counter inactive
CN(C(=O)COC(=O)c1ccc(F)c(S(=O)(=O)N2CCOCC2)c1)C1CCS(=O)(=O)C1 (configuration not stated)	none (no result: MEKK2wt PB1 HTS, MEKK2mut PB1 HTS, MEKK3 PB1 HTS)
COc1cc(C(=O)Oc2c(CN3CCOCC3)cc(Cl)c3cccnc23)cc(OC)c1OC	none (no result: MEKK2wt PB1 HTS, MEKK2mut PB1 HTS, MEKK3 PB1 HTS) | B2AR ag CP1 inactive | B2AR FAP counter inactive
CCCN(CCC)S(=O)(=O)c1ccc(Cl)c([N+](=O)[O-])c1	B2AR ag 43.6 | B2AR ag CP1 inactive | B2AR FAP counter inactive
CCN1CCN(c2ccc(NC(=O)c3ccc(Br)o3)cc2)CC1	none (no result: GRK2 inh) | B2AR ag CP1 inactive | B2AR FAP counter inactive
Cc1ccc(C(=O)OCC(=O)Nc2nc(-c3ccccc3)cs2)cc1NC(=O)c1ccco1	B2AR ag 53.7 | B2AR ag CP1 37.6 | B2AR FAP counter inactive
CC(C)c1ccc(NC(=O)C(c2ccc3c(c2)OCO3)N2CCC3(CC2)OCCO3)cc1 (configuration not stated)	none | B2AR ag CP1 inactive | B2AR FAP counter inactive
O=C(Nc1ccc(N2CCN(C(=O)c3ccccc3)CC2)cc1)c1ccc(Br)o1	none | B2AR ag CP1 inactive | B2AR FAP counter inactive
CCn1nc(NS(=O)(=O)c2ccc(NC(C)=O)cc2)c2cc3ccccc3nc21	B2AR ag 52.9 | B2AR ag CP1 inactive | B2AR FAP counter inactive
O=[N+]([O-])c1ccc(O)c(-c2cc(C(F)(F)F)nc(-c3ccccc3)n2)c1	B2AR ag 47.7 | B2AR ag CP1 inactive | B2AR FAP counter inactive
O=C(Nc1ccc2oc(-c3ccccc3)nc2c1)c1ccc2c(c1)OCCO2	none
CCN(CC)c1ccc(N2C(=NC(=O)C3CC3)SC3CS(=O)(=O)CC32)cc1 (configuration not stated)	none
CC1CCN(CCCNC(=O)c2n[nH]c(=O)c3ccccc23)CC1	none
Cc1cc(OCC(=O)Nc2cc(-c3nn4c(C)nnc4s3)ccc2C)ccc1Cl	B2AR ag 79.0 | B2AR ag CP1 inactive | B2AR FAP counter inactive
CC(C)c1nnc2n1N=C(c1ccc(Cl)cc1)CS2	none
CCOc1c(Cl)cc(CNCC(O)c2ccccc2)cc1OC (configuration not stated)	none | B2AR ag CP1 inactive | B2AR FAP counter inactive
O=C(CNc1ccccc1)N/N=C/c1ccc2c(c1)OCCO2	none
O=C(c1ccc(-c2ccc([N+](=O)[O-])cc2)o1)N1CCCCCCC1	B2AR ag 51.7 (no result: MEKK2wt PB1 HTS, MEKK2mut PB1 HTS, MEKK3 PB1 HTS) | B2AR ag CP1 inactive | B2AR FAP counter inactive
Cn1cnnc1SCc1ccc(C(=O)N=Nc2c(O)n(Cc3ccc(Cl)cc3)c3ccccc23)cc1	none
O=C(COc1ccc(S(=O)(=O)N2CCOCC2)cc1)Nc1ccccc1F	none (no result: MEKK2wt PB1 HTS, MEKK2mut PB1 HTS, MEKK3 PB1 HTS) | B2AR ag CP1 inactive | B2AR FAP counter inactive
COC(=O)c1ccc(C(=O)N2CCCC(CNC(=O)c3ccccc3Cl)C2)cc1 (configuration not stated)	none
NNC(=O)CCc1ccc(S(=O)(=O)N2CCOCC2)cc1	none
CCCn1nnnc1NCc1ccc(C(C)C)cc1	none
CCn1nc(NS(=O)(=O)c2ccc(C)cc2)c2cc3ccccc3nc21	none | B2AR ag CP1 inactive | B2AR FAP counter inactive
CCN(CC)CCOC(=O)/C=C/c1ccccc1	none
CNC(=S)N/N=C1\C(=O)c2cccc3cccc1c23	none | B2AR ag CP1 inactive | B2AR FAP counter inactive
Cc1ccc(C(=O)c2coc3c2C(=O)C(=O)c2ccccc2-3)cc1	none
CC1=NN(C(N)=S)C(=O)C1N=Nc1ccccc1 (configuration not stated)	none | B2AR ag CP1 inactive | B2AR FAP counter inactive
O=C(Nc1ccc(NC(=O)c2ccccc2F)cc1)c1cccs1	none (no result: MEKK2wt PB1 HTS, MEKK2mut PB1 HTS, MEKK3 PB1 HTS) | B2AR ag CP1 inactive | B2AR FAP counter inactive
Cn1ncc(Cl)c1C(=O)NC1CCCC1	none
CNc1ccc([N+](=O)[O-])cc1-c1nc2ccccc2[nH]c1=O	B2AR ag 61.5 | B2AR ag CP1 inactive | B2AR FAP counter inactive
CCCC(=O)N1CCN(c2ccc(NC(=O)c3ccc(Br)o3)cc2)CC1	none | B2AR ag CP1 inactive | B2AR FAP counter inactive
Fc1ccc2c(c1)C(c1ccc(N3CCOCC3)cc1)=NNC(c1cccs1)=N2	none
COc1ccc(NC(=O)N2CCCC2C(=O)Nc2ccccc2F)cc1 (configuration not stated)	none
CN(C)c1nc(=NCc2ccco2)ss1	none | B2AR ag CP1 inactive | B2AR FAP counter inactive
CCOc1cc(NC(=O)c2ccco2)c(OCC)cc1NC(=O)c1cc(OC)c(OC)c(OC)c1	none
COc1ccccc1C(=O)Nc1ccc(S(=O)(=O)N2CCCCC2c2cccnc2)cc1 (configuration not stated)	none | B2AR ag CP1 inactive | B2AR FAP counter inactive
N#Cc1cc([N+](=O)[O-])c(-n2nnc3ccccc32)c([N+](=O)[O-])c1	B2AR ag 55.4 | B2AR ag CP1 inactive | B2AR FAP counter inactive
O=C(C[C@@H]1C/C=C\CC[C@H](Cc2ccc(F)cc2)C(=O)OC[C@@H]2CCCN2C1=O)N[C@H](CO)Cc1ccccc1	none (no result: MEKK2wt PB1 HTS, MEKK2mut PB1 HTS, MEKK3 PB1 HTS)
CCn1nc(NS(=O)(=O)c2ccc([N+](=O)[O-])cc2)c2cc3ccccc3nc21	B2AR ag 64.1 | B2AR ag CP1 inactive | B2AR FAP counter inactive
COc1cc(NC(=O)c2ccco2)c(OC)cc1NC(=O)c1cc(OC)c(OC)c(OC)c1	none | B2AR ag CP1 inactive | B2AR FAP counter inactive
COc1ccc(N(C)S(=O)(=O)c2cccc(C(=O)NC3CCCC(C)C3C)c2)cc1 (configuration not stated)	none (no result: MEKK2wt PB1 HTS, MEKK2mut PB1 HTS, MEKK3 PB1 HTS)
CCCCn1c(=N)n(CC(=O)c2ccc(Br)s2)c2ccccc21	B2AR ag 82.1 | B2AR ag CP1 0.9 | B2AR FAP counter inactive
